Assay outcomes deposited in PubChem by several laboratories.
SKKanGAS inh: S. pyogenes SKKanGAS growth inhibitors in kanamycin, primary screen, streptokinase expression inhibitor project, SKKanGAS strain, BacTiter-Glo luminescence; 6 h; AID 1662, 2009; inhibition, % at 7.5 µM; hit rate 1.3% among 300,000;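 active means mean replicate score, as percent of positive control median, at least 50; inconclusive means mean below 50 but one replicate at or above 50; inactive means mean and every replicate below 50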;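 further: strain carries kanamycin resistance gene driven by streptokinase promoter and grows in 40 µg/ml kanamycin; loss of luminescence reflects streptokinase promoter inhibition or plain growth inhibition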
NALP1 inh: NALP1 inflammasome inhibitors in reconstituted yeast, colorimetric, S. cerevisiae, triplicate retest; inhibition, % at 10 µM; AID 2071, 2009; S. cerevisiae NALP1/ASC/caspase-1 growth, X-gal OD620, 72 h; hit rate 0.61% among 280,000; in the data active means inhibition mostly above about 24%, no sharp cut-off; inactive means mostly below about 32%
TIM10 inh: growth inhibitors of isogenic TIM10 control yeast, primary screen, counter-screen for tim10-1 yeast inhibitor project, luminescence, uHTS; S. cerevisiae TIM10 strain growth, BacTiter-Glo luminescence, 24 h; inhibition, % at 10 µM; AID 463195, 2010; hit rate 1.4% among 330,000;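 active means inhibition of 40% or more at the single tested concentration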;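 further: wild-type TIM10 isogenic control strain grown at permissive 25 °C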
tim23-1 inh: growth inhibitors of tim23-1 mutant yeast, primary screen, luminescence, uHTS; S. cerevisiae tim23-1 growth, BacTiter-Glo luminescence, 24 h; inhibition, % at 20 µM; hit rate 1.3% among 330,000;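 active means growth inhibition of the mutant yeast at or above 50%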;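 further: temperature-sensitive mutant grown at 25 °C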
tim10-1 inh: growth inhibitors of tim10-1 mutant yeast, primary screen, luminescence, uHTS; S. cerevisiae tim10-1 ts strain growth, BacTiter-Glo, 24 h; inhibition, % at 20 µM; hit rate 2.2% among 330,000; AID 463190, 2010;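 active means inhibition of at least 40%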;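 further: mutant grown at 25 °C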
PfHsp90 yeast 2: growth inhibition of PfHsp90-expressing yeast, primary screen, antimalarial PfHsp90 inhibitor project, S. cerevisiae, BacTiter-Glo luminescence, single point, set 2; BacTiter-Glo ATP, 48 h; yeast lacking PDR1 and PDR3 efflux regulators; inhibition, % at 9.4 µM; hit rate 0.32% among 310,000;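 active means every replicate shows inhibition above about 80%, whatever the replicate mean, limit read from the data; inconclusive means mean inhibition reaches the set limit but some replicate falls short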
Each line names hits and unclear results; the compound was inactive in the other large screens. An excerpt weighted towards active compounds, which were near 4.8% of everything screened.

CC(=O)Nc1ccc2nc(-c3ccco3)[nH]c2c1	none
CC(C)[n+]1ccn(C2=C([O-])c3ccccc3C(=O)/C2=N\S(=O)(=O)c2ccccc2)c1	NALP1 inh 36
CN1CCN(C(=O)C2CCC(=O)N(Cc3cccc(C(F)(F)F)c3)C2)CC1 (stereo not drawn)	NALP1 inh 32
COc1ccc(OC)c(NC(=O)Nc2ccc(O)c3ccccc23)c1	PfHsp90 yeast 2 108 (no result: NALP1 inh)
COc1cc(/C=C/C(=O)OCC(=O)Nc2ccc(NC(C)=O)cc2)cc(S(=O)(=O)N2CCc3ccccc32)c1OC	none (no result: PfHsp90 yeast 2)
CC(C)Cn1c(/C=N/Nc2nc3ccccc3[nH]2)nc2ccccc21	SKKanGAS inh 96.6 (no result: TIM10 inh, tim23-1 inh, tim10-1 inh)
COc1ccc(C(=O)COC(=O)c2cc([N+](=O)[O-])ccc2N2CCOCC2)c(OC)c1	PfHsp90 yeast 2 active (no result: NALP1 inh)
CCCOc1ccc(N2C(=O)CC(SCC(N)C(=O)OCC)C2=O)cc1 (stereo not drawn)	none
O=C(CCCN1C(=O)c2ccccc2C1=O)NCCCN1CCOCC1	none
Cc1cc(NC(=O)CN2C(=O)NC(C)(CC(C)C)C2=O)no1 (stereo not drawn)	none (no result: SKKanGAS inh, NALP1 inh)
Cc1ccc(F)c(NC(=O)c2ccc(Cn3cc(Cl)cn3)cc2)c1	none
O=C(Nc1ccccn1)c1ccc(S(=O)(=O)c2ccc(Cl)cc2)cc1	none
CCCCNC(=S)N(C)/N=C/c1sc(N2CCCCC2)nc1-c1cccs1	none (no result: PfHsp90 yeast 2)
Cc1ccc(NC(=O)CN2CCN(CCN=CC3=C(O)CC(c4ccccc4)CC3=O)CC2)cc1 (stereo not drawn)	none
Cc1ccc(NC(=O)/C(Cl)=C/c2ccccc2)cc1C	NALP1 inh 36.7
Cc1ccc(C(=O)N2CCN(c3ccccc3Cl)CC2)cc1[N+](=O)[O-]	NALP1 inh 38.3, PfHsp90 yeast 2 105.4
Cc1ccc(CNC(=O)CCS(=O)(=O)c2ccc(Br)s2)cc1	NALP1 inh 43.1 (no result: PfHsp90 yeast 2)
Cc1nn2cc(-c3ncc(C(F)(F)F)cc3Cl)cnc2c1Br	none
N#Cc1c(NC(=S)NC(=O)C2CCCC2)sc2c1CCCCC2	SKKanGAS inh 76
CC(=O)c1c(C)[nH]c(C(=O)CSc2nnc(CN3CCCCCC3=O)n2-c2ccccn2)c1C	NALP1 inh 42
CCC1=C2CC[C@H]3C(=O)N(CC)C(=O)[C@H]3[C@H]2[C@@]2(Cc3ccccc3)C(=NCc3ccccc3)OC(=O)N2C1=O	none (no result: NALP1 inh)
Oc1ccc(N=Nc2ccc3c(c2)OCO3)c2ccccc12	SKKanGAS inh 88 (no result: NALP1 inh, PfHsp90 yeast 2)
CN(CC(=O)Nc1ccc(F)cc1)C(=O)Cn1c(=O)oc2ccccc21	none (no result: SKKanGAS inh, NALP1 inh)
COc1ccc2c(c1)C=C(C(=O)NCc1ccc(Cl)cc1)CO2	PfHsp90 yeast 2 98
COc1cccc(/C=C/C(=O)OCC(=O)Nc2nnc(-c3ccccc3)o2)c1	SKKanGAS inh 63 (no result: NALP1 inh, PfHsp90 yeast 2)
O=c1c2ccccc2nc(COc2ccccc2)n1/N=C/c1cc([N+](=O)[O-])ccc1O	SKKanGAS inh 76
CN(c1ccc(C(=O)NCc2cccnc2)cc1)S(=O)(=O)c1ccc(Cl)cc1	none
Cc1ccc(/C=N/NC(=O)c2cc(C)oc2C)cc1	NALP1 inh 36 (no result: PfHsp90 yeast 2)
O=C(OCc1nnc(-c2ccc(Cl)cc2)o1)c1ccc(O)cc1	none
COc1ccc(C2N(c3cc(Cl)ccc3OC)C(=O)C3CCCN32)cc1 (stereo not drawn)	NALP1 inh 41
COCCCC1CCN(Cc2cn[nH]c2-c2cc(OC)c(OC)c(OC)c2)CC1	NALP1 inh 26
O=C(C1=C[C@H](c2coc3ccccc3c2=O)C[C@H](OCc2ccc(CO)cc2)O1)N1CCN(Cc2ccc3c(c2)OCO3)CC1	NALP1 inh 20
O=C(O)c1ccc(N/N=C/c2ccc(OC(=O)c3ccccc3Cl)cc2)cc1	SKKanGAS inh 63.4
NC(=NC1CCCCC1)c1ccc([N+](=O)[O-])cc1	NALP1 inh 44.1
COC(=O)c1scc(C)c1N/N=C(\C)c1cc(F)c(Cl)cc1F	NALP1 inh 42
COc1cc(-c2nnc(NC(=O)c3ccc(S(=O)(=O)N4CCOCC4)cc3)o2)cc(OC)c1OC	none (no result: PfHsp90 yeast 2)
CCCCCCCCCc1nc2sc3c(c2c(=O)n1NC(=O)c1ccc([N+](=O)[O-])cc1)CC(C)(C)OC3	SKKanGAS inh 64
O=C(COc1ccc(S(=O)(=O)N2CCCC2)cc1)Nc1ccc(F)cc1	none
COC(=O)c1ccn(CC(=O)NC2CCCCC2)n1	none
CCc1ncc(CN2CCCC(C(=O)Nc3ccc(-c4cscn4)cc3)C2)cn1 (stereo not drawn)	none
COc1ccc(OC)c(C2=NOC(C(=O)NCc3ccccn3)C2)c1 (stereo not drawn)	none
CCOC(=O)CNC(=O)N1CCC(CCOc2ccccc2)(C(=O)OCC)CC1	none
CNc1ccc(Br)cc(C(=O)/C=C/c2cccc(Cl)c2Cl)c1=O	none (no result: SKKanGAS inh, TIM10 inh, tim23-1 inh, tim10-1 inh)
N#Cc1cn(Cc2ccco2)c(=O)[nH]c1=O	none (no result: SKKanGAS inh, NALP1 inh, TIM10 inh, tim23-1 inh, tim10-1 inh)
CN(C)S(=O)(=O)c1cccc(NC(=S)NC2CCCCC2)c1	none (no result: PfHsp90 yeast 2)
COc1ccc(C(=O)/C=C/c2ccc(O)cc2)c2c1CC(O)C(C)(C)O2 (stereo not drawn)	none (no result: SKKanGAS inh, NALP1 inh)
CCCC(C)c1nnc(NC(=O)C2CCCO2)s1 (stereo not drawn)	NALP1 inh 33 (no result: PfHsp90 yeast 2)
COc1ccc(/C=C2/CCc3ccccc3C2=O)cc1CN1CCOCC1	none
COc1ccc(OC)c(/C=C/c2ccc3cccc(O)c3n2)c1	SKKanGAS inh 90
COc1cc(/C=C2\SC(=S)N(CCC(=O)Nc3cccc(O)c3)C2=O)cc(OC)c1OC	SKKanGAS inh 57
O=C(Nc1cc(Cl)cc(Cl)c1)c1cnn2cccnc12	none
Cc1c(Cl)cccc1NC(=S)NCc1cccs1	none
CC(C)(C)OC(=O)[C@H](Cc1ccccc1)NC(=O)c1[nH]cnc1C(=O)Nc1ccc(Cl)cc1	SKKanGAS inh 91 (no result: NALP1 inh)
CC[C@@H](C(=O)[C@@H](C)[C@@H](O)[C@H](C)CCc1ccc(C)c(O)c1C(=O)O)[C@H]1O[C@](CC)([C@H]2CC[C@](O)(CC)[C@H](C)O2)C[C@@H]1C	SKKanGAS inh 108
O=C(NC(NC(=S)Nc1c(Cl)cccc1Cl)C(Cl)(Cl)Cl)OCc1ccccc1 (stereo not drawn)	SKKanGAS inh 77
CC(C)CC1(C)NC(=O)N(Cc2cc([N+](=O)[O-])cc3c2OCOC3)C1=O (stereo not drawn)	NALP1 inh 23
OCC[C@@H]1C[C@@H](O)[C@H](O)[C@@]2(Cc3ccccc3CO2)O1	none
O=C(COC(=O)/C=C/c1ccccc1F)Nc1nnc(-c2ccccc2)o1	SKKanGAS inh 68 (no result: NALP1 inh, PfHsp90 yeast 2)
